# Records with an inconclusive call do not appear. Values without a mark were called inactive. Calls come from the whole dose curve; as a rule, active = well fitted activation curve with a large enough effect in the repeat runs; inconclusive = weak or mixed curves; inactive = no such curve, though single readings can be large or run the other way. Where a SMILES comes first, the peptide text is derived from it. [ ]: non-standard residue; d: D form. pGlu = O=C1CC[C@@H](C(=O)O)N1
# Target: Nuclear receptor subfamily 1 group I member 3 (Homo sapiens) (UniProt Q14994)
# Sequence (Q14994 whole entry, looked up): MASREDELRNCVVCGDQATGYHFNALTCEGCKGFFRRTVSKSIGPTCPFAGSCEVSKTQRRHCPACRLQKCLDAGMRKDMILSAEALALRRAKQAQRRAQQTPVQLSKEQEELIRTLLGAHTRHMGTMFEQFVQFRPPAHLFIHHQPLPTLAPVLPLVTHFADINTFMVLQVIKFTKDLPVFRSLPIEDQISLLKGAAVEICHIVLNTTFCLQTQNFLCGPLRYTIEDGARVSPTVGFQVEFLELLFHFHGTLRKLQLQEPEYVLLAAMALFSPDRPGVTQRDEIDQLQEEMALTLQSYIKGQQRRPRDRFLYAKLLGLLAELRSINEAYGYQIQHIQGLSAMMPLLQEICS
# Assay: qHTS assay to identify small molecule agonists of the constitutive androstane receptor (CAR) signaling pathway (AID 1224839);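 note: HepG2 cells stably carrying human CAR and a CYP2B6 luciferase reporter; nearly all actives have a fitted effect of over 15% in size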
# Conditions: HepG2 hCAR CYP2B6-luciferase, agonist mode, 24 h; series mostly up to 92.4 µM; activation: at the top concentration
# In short: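 Luminescence read-out (ONE-Glo, 30 min, room temperature) from double-stable HepG2-CYP2B6-hCAR cells exposed 24 h to 15-point compound series in presence of 0.75 uM PK11195 final.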
# % is set by controls: 0 for no effect and ±100 for the full control effect.
row,SMILES,activation
1,CCCCCCC#CC(=O)OC,-4.06%
2,O=C(O)CCSCCC(=O)O,-2.06%
3,O=Cc1cccc(Br)c1,4.13%
4,Cc1ccc(C(=O)c2ccc(CC(=O)O)n2C)cc1,3.46% [at 42.5 µM]
5,CCCCCCCCCCCCCCCCCCO,-0.0461% [at 42.5 µM]
6,CCN(C=O)CC,0.0129%
7,COc1ccc2cc1Oc1cc3c(cc1OC)CC[N+](C)(C)[C@H]3Cc1ccc(cc1)Oc1c(OC)c(OC)cc3c1[C@@H](C2)[N+](C)(C)CC3,-0.234% [at 42.5 µM]
8,O=C(O)CC(C(=O)O)S(=O)(=O)O (stereo unspecified),-2.8%
9,CC1(C)OC[C@@H](COC(=O)CCc2ccc(OC[C@@H](O)CNCCNC(=O)N3CCOCC3)cc2)O1,2.21% [at 42.5 µM]
10,CC(CC=O)CC(C)(C)C (stereo unspecified),-1.56%
11,NC(CCC(=O)O)C(=O)O (stereo unspecified),2.03%
12,CCOC(=O)C(=O)CCCCCCl,-0.351% [at 42.5 µM]
13,Clc1cc(Cl)cc(Cl)c1,-2.85%
14,CO/N=C(\C(=O)N[C@@H]1C(=O)N2C(C(=O)O)=C(CSc3nc(=O)c(O)nn3C)CS[C@H]12)c1csc(N)n1,-1.98% [at 42.5 µM]
15,CCNC(=O)[C@@H]1CCCN1C(=O)[C@H](CCCN=C(N)N)NC(=O)[C@H](CC(C)C)NC(=O)CNC(=O)[C@H](Cc1ccc(O)cc1)NC(=O)[C@H](CO)NC(=O)[C@H](Cc1c[nH]c2ccccc12)NC(=O)[C@H](Cc1cnc[nH]1)NC(=O)[C@@H]1CCC(=O)N1 ([pGlu]HWSYGLRP-NHEt),-0.289% [at 42.5 µM]
16,CCCO[Si](OCCC)(OCCC)OCCC,-0.67%

row,SMILES,activation
1,CC(C)(C)c1ccc(-c2ccc(C(C)(C)C)cc2)cc1,4.11%
2,CC(C#N)(CCC(=O)O)N=NC(C)(C#N)CCC(=O)O (stereo unspecified),1.95%
3,CC(=O)Nc1ccc(OCC(O)CNC(C)C)cc1 (stereo unspecified),-1.06% [at 42.5 µM]
4,CCCCOCCOC(=O)CCCCCCCCC(=O)OCCOCCCC,-2.07%
5,CC(C)C(=O)OC(=O)C(C)C,-0.585%
6,CCCOC(=O)CC,-2.66%
7,COc1cc(C)nc(-n2nc(C)cc2OC)n1,3.71% [at 42.5 µM]
8,[O-][n+]1cccc(CO)c1,0.322% [at 42.5 µM]
9,O=S(=O)(O)c1cccc2c(S(=O)(=O)O)cccc12,-1.98%
10,CCCCCC(=O)OCCc1ccccc1,2.15%
11,COc1ccccc1OCC1CNC(=O)O1 (stereo unspecified),0.289% [at 42.5 µM]
12,CCC(C(=O)NC(=O)NC(C)=O)c1ccccc1 (stereo unspecified),-2.35% [at 42.5 µM]
13,CC[C@H]1OC(=O)[C@H](C)[C@@H](O[C@H]2C[C@@](C)(OC)[C@@H](O)[C@H](C)O2)[C@H](C)[C@@H](O[C@@H]2O[C@H](C)C[C@H](N(C)C)[C@H]2O)[C@](C)(OC)C[C@@H](C)C(=O)[C@H](C)[C@@H](O)[C@]1(C)O,-6.07%
14,C=CCOCC(O)CO (stereo unspecified),-2.57%
15,CC(=O)Oc1cccc(C)c1,0.14% [at 42.5 µM]
